Bioassay records from PubChem.
An excerpt weighted towards active compounds, which were near 21% of everything screened.
Shiga inhibitor: A qHTS for Small Molecule Inhibitors of Shiga Toxin. AID 2315, 2010. inhibition, % at 38.7 µM. Vero cells, Shiga toxin protein synthesis inhibition reporter. actives 9.2% (n = 290,000); in the data active means inhibition mostly above about 28%, no sharp cut-off; inactive means mostly below about 43%; further: 0% is about no effect
Pf growth 96h: Primary qHTS for delayed death inhibitors of the malarial parasite plastid, 96 hour incubation; actives 6.9% (n = 320,000); Potency, µM (highest dose often 28.7 µM), for the others: top-dose activity change, negative = inhibition, most hits filed as inhibitors; AID 504834, 2011; P. falciparum luciferase reporter growth, 96 h; further: potency means the concentration at half of the fitted maximal effect; on the % scale 0 is the no-effect control and ±100 the full control effect
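Two parasite generations (96 h, 37 C, 5% CO2) of compound exposure in infected erythrocytes (0.05% parasitemia, 2% hematocrit). Luciferase-reporter P. falciparum; decreased luminescence indicates inhibited growth, aimed at apicoplast-acting delayed death.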
HCV inh: qHTS Assay for Inhibitors of Hepatitis C Virus (HCV); actives 3.4% (n = 340,000); Huh7.5.1 HCVcc-Cre infection, luciferase reporter, 44 h; Potency, µM (series often up to 41.8 µM), without a hit: at the top dose activity change, negative = inhibition, most hits filed as inhibitors; further: potency means the concentration at half of the fitted maximal effect; on the % scale 0 is the no-effect control and ±100 the full control effect
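Infectious HCVcc-Cre (~0.5 moi) was added to cells just after compound, with cells seeded 4 h earlier at 1,000 per well. Luciferase activity after 44 h culture reported infection; substrate was incubated 15 min at room temperature before reading.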
HCMV antiviral: qHTS Assay for inhibitors of the human cytomegalovirus (HCMV); HFF cells, HCMV-luciferase reporter, 72 h; stronger effect = lower value; actives 4.5% (n = 410,000); activity change, negative = inhibition, % at 57.5 µM; AID 1259415, 2018; in the data active means activity change below about -60%; inconclusive means no clear call, values can overlap the other calls; inactive means above about -39%; further: on the % scale 0 is the no-effect control and ±100 the full control effect
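Cell-based, HFFs, 1000 cells/well, 16 h 37C; cpds in DMSO + HCMV-luc, MOI 1 PFU/cell; 72 h 37C; OneGlo luminescence after 5 min RT; norm. to buffer vs Salinomycin 10uM.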
Pf growth 48h: Primary qHTS for delayed death inhibitors of the malarial parasite plastid, 48 hour incubation; P. falciparum luciferase growth in erythrocytes, 48 h; actives 5.9% (n = 310,000); Potency, µM (series often up to 28.7 µM), without a hit: top-dose activity change, negative = inhibition, most hits filed as inhibitors; further: potency means the concentration at half of the fitted maximal effect; on the % scale 0 is the no-effect control and ±100 the full control effect
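Luciferase-expressing parasites in RBCs, 2% Hct / 0.1% parasitemia final; RPMI 1640 + 0.5% Albumax; 37 C, 5% CO2, one generation; luminescence read-out, lower signal = inhibition.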
Cycloheximide cs: Cycloheximide Counterscreen for Small Molecule Inhibitors of Shiga Toxin; cell reporter, cycloheximide protein synthesis inhibition counterscreen; max response, %; actives 12% (n = 300,000); in the data active means max response mostly above about 13%, no sharp cut-off; inactive means mostly below about 14%; further: read at 38.3 µM for the half of the compounds with a filed dose; 0% is about no effect
* = called active by the depositor; [ ] = another dose, or the depositor's remark. Unless noted, the call rests on the fitted dose curve; in most records, active means well fitted inhibition curve with a large enough effect; inconclusive means small, poorly fitted or top-dose-only effect, or another doubt; inactive means no such curve, though single readings can be large or run the other way.

`O=C(NCCc1ccc(F)cc1)c1coc(=O)c(Br)c1` gave Shiga inhibitor 32, Pf growth 96h 37%, HCV inh 7%, HCMV antiviral -78*, Pf growth 48h 10% and Cycloheximide cs 14.
`CCOc1ccccc1NC(=S)N1CCN(c2ccccc2F)CC1` gave Shiga inhibitor 0, Pf growth 96h inconclusive, HCV inh -3%, HCMV antiviral 66, Pf growth 48h -13% and Cycloheximide cs 0.
`O=C(CN1C(=O)C2CCCCC2C1=O)Nc1nc(-c2ccccn2)cs1` (stereo not drawn) gave Shiga inhibitor 22, Pf growth 96h inconclusive, HCV inh inconclusive, HCMV antiviral 7 and Cycloheximide cs -2.
For Cc1cccc(C(=O)Nc2cc(NC(=O)c3cccs3)ccc2C)c1 the results were Shiga inhibitor 14, Pf growth 96h -18%, HCV inh inconclusive, HCMV antiviral -37, Pf growth 48h -29% and Cycloheximide cs 6.
For COc1cccc(C2CC(c3c(Cl)cccc3Cl)n3nc(N)nc3N2)c1 (stereo not drawn) the results were Shiga inhibitor -8, Pf growth 96h 13µM*, HCV inh 0%, HCMV antiviral 22, Pf growth 48h inconclusive and Cycloheximide cs -2.
`COc1ccc(S(=O)(=O)N2CCCCCC2)cc1N(C)S(=O)(=O)c1ccc(C)cc1` gave Shiga inhibitor 2, Pf growth 96h 10µM*, HCV inh inconclusive, HCMV antiviral -77*, Pf growth 48h -19% and Cycloheximide cs -3.
`Cc1c(C(=S)Nc2ccccc2)cnn1-c1ccccc1` gave Shiga inhibitor 37, Pf growth 96h 20%, HCV inh inconclusive, HCMV antiviral -21, Pf growth 48h 37% and Cycloheximide cs 35*.
Cc1nc(-c2cccc(NC(=O)C3CCCCC3)c2)cs1 was read as Shiga inhibitor 36*, Pf growth 96h inconclusive, HCV inh inconclusive, HCMV antiviral -26, Pf growth 48h -1% and Cycloheximide cs 9.
`COc1ccc(NC(=O)c2oc3c(c2C)-c2nn(Cc4ccccc4Cl)cc2CC3)cc1OC` gave HCMV antiviral -64*.
For COc1ccc(NC(=O)c2cc(OC)c(OC)c(OC)c2Br)cc1OC the results were Shiga inhibitor 4, Pf growth 96h inconclusive, HCV inh 6%, HCMV antiviral -6, Pf growth 48h 7% and Cycloheximide cs -4.
Screening Cc1ccc2nc(/C(C#N)=C\c3cc(O)ccc3[N+](=O)[O-])[nH]c2c1 returned Shiga inhibitor 33, Pf growth 96h 33%[5.75 µM], HCV inh -9%, HCMV antiviral -6, Pf growth 48h 9% and Cycloheximide cs 36*.
COc1cccc(C(=O)Nc2nc3ccccc3s2)c1 was read as Shiga inhibitor 57*, Pf growth 96h 15µM*, HCV inh -6%, HCMV antiviral 49, Pf growth 48h 323% and Cycloheximide cs 35*.
Screening O=S(=O)(c1ccc(Br)s1)N1CCNCC1 returned Shiga inhibitor 18, Pf growth 96h 115%, HCV inh 14%, HCMV antiviral -22, Pf growth 48h inconclusive and Cycloheximide cs 2.
`COC(=O)c1cc(=O)nc(NN=Cc2ccccc2)s1` gave HCMV antiviral 18.
For CC(=O)c1ccc(NC(=O)NC2CCCc3ccccc32)cc1 (stereo not drawn) the results were Shiga inhibitor 4, Pf growth 96h -17%, HCV inh inconclusive, HCMV antiviral 5, Pf growth 48h -6% and Cycloheximide cs 1.
`Cc1ccc(NC(=O)NC2CC(=O)N(c3ccc4c(c3)OCCO4)C2)c(C)c1` (stereo not drawn) gave Pf growth 96h -13%, HCV inh 10%, HCMV antiviral -39 and Pf growth 48h inconclusive.
Screening COc1ccc(-c2ccc(=O)n(CC(=O)Nc3ccc4c(c3)OCCO4)n2)cc1 returned Shiga inhibitor -12, Pf growth 96h 14%, HCV inh -5%, HCMV antiviral -12, Pf growth 48h 14% and Cycloheximide cs -2.
`CC(Sc1nnc2c(n1)[nH]c1ccccc12)C(=O)NC1CCCCC1` (stereo not drawn) gave Shiga inhibitor 2, Pf growth 96h -12%, HCV inh 5.6µM*, HCMV antiviral -30, Pf growth 48h 9.3µM* and Cycloheximide cs -3.
For Cc1ccc(NC(=O)CNC(=O)c2ccco2)cc1Cl the results were Shiga inhibitor 36, Pf growth 96h 21%, HCV inh 5%, HCMV antiviral 33, Pf growth 48h 25% and Cycloheximide cs 22*.
For CCOC(=O)c1ccc(N2C(=O)c3n[nH]c(C)c3C2c2ccc(C(C)C)cc2)cc1 (stereo not drawn) the results were HCMV antiviral -3.
CN(C)c1ccsc1C(=O)NNS(=O)(=O)c1ccc(Cl)cc1 was read as HCV inh 15% and HCMV antiviral 23.
`Cc1cc(C)n(-c2nc3ccccc3c(=O)n2OCc2ccc(F)cc2)n1` gave Shiga inhibitor 22, Pf growth 96h 8.3µM*, HCV inh -10%, HCMV antiviral 38, Pf growth 48h inconclusive and Cycloheximide cs 18*.
Screening O=C(CN(C(=O)CNS(=O)(=O)c1ccccc1)c1ccc2c(c1)OCCO2)NC1CCCCC1 returned Shiga inhibitor 17, Pf growth 96h inconclusive, HCV inh -8%, HCMV antiviral 18, Pf growth 48h inconclusive and Cycloheximide cs 24*.
CCOc1ccc(S(=O)(=O)NCCC(=O)NCCc2ccc(C(C)C)cc2)cc1 was read as Pf growth 96h inconclusive, HCV inh -16%[8.37 µM], HCMV antiviral inconclusive and Pf growth 48h -14%.
`CCN(CC)CCNc1ccc(CO)c2oc3ccccc3c(=O)c12` gave HCMV antiviral -89*.
`CN(CCNC(=O)c1ccc(N2CCCC2=O)cc1)CCc1ccccc1` gave Shiga inhibitor 9, Pf growth 96h 8.3µM*, HCV inh 16%, HCMV antiviral 15, Pf growth 48h inconclusive and Cycloheximide cs 0.
CCOc1ccc(N2C(=O)CC(C(C)c3ccccc3)C2=O)cc1 (stereo not drawn) was read as Pf growth 96h inconclusive, HCV inh -19%, HCMV antiviral -9, Pf growth 48h -7% and Cycloheximide cs -1.
Screening Cc1ccc(NC(=O)Cc2c(O)c3ccccc3[nH]c2=O)c(C)c1 returned Shiga inhibitor 22, Pf growth 96h 57%, HCV inh 5%, HCMV antiviral -15, Pf growth 48h 21% and Cycloheximide cs 18*.
